# Screens (PubChem BioAssay)
# This is a sample that favours compounds with a hit; in the whole collection about 3.5% have one here.
# Pf apPOL inh: Pf-apPOL inhibitors, biochemical, fluorescence; Recombinant Pf-apPOL, molecular beacon fluorescence, 1.5 h; AID 1794808, 2022; actives 0.25% (n = 210,000); inhibition, % at 10 µM; Plasmodium falciparum apicoplast DNA polymerase (apPOL)
# mHTT CaM bind: mutant huntingtin-calmodulin interaction inhibitors – biochemical, AlphaScreen, primary screen | P42858 | AlphaScreen His-mHTT/GST-CaM binding, luminescence | inhibition, % at 15 µM | actives 3.6% (n = 190,000) | AID 1671202, 2021;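 note: 0% = both proteins with DMSO and 100% = one protein alone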
# Target sequence (P42858 whole entry, looked up, stated change not applied): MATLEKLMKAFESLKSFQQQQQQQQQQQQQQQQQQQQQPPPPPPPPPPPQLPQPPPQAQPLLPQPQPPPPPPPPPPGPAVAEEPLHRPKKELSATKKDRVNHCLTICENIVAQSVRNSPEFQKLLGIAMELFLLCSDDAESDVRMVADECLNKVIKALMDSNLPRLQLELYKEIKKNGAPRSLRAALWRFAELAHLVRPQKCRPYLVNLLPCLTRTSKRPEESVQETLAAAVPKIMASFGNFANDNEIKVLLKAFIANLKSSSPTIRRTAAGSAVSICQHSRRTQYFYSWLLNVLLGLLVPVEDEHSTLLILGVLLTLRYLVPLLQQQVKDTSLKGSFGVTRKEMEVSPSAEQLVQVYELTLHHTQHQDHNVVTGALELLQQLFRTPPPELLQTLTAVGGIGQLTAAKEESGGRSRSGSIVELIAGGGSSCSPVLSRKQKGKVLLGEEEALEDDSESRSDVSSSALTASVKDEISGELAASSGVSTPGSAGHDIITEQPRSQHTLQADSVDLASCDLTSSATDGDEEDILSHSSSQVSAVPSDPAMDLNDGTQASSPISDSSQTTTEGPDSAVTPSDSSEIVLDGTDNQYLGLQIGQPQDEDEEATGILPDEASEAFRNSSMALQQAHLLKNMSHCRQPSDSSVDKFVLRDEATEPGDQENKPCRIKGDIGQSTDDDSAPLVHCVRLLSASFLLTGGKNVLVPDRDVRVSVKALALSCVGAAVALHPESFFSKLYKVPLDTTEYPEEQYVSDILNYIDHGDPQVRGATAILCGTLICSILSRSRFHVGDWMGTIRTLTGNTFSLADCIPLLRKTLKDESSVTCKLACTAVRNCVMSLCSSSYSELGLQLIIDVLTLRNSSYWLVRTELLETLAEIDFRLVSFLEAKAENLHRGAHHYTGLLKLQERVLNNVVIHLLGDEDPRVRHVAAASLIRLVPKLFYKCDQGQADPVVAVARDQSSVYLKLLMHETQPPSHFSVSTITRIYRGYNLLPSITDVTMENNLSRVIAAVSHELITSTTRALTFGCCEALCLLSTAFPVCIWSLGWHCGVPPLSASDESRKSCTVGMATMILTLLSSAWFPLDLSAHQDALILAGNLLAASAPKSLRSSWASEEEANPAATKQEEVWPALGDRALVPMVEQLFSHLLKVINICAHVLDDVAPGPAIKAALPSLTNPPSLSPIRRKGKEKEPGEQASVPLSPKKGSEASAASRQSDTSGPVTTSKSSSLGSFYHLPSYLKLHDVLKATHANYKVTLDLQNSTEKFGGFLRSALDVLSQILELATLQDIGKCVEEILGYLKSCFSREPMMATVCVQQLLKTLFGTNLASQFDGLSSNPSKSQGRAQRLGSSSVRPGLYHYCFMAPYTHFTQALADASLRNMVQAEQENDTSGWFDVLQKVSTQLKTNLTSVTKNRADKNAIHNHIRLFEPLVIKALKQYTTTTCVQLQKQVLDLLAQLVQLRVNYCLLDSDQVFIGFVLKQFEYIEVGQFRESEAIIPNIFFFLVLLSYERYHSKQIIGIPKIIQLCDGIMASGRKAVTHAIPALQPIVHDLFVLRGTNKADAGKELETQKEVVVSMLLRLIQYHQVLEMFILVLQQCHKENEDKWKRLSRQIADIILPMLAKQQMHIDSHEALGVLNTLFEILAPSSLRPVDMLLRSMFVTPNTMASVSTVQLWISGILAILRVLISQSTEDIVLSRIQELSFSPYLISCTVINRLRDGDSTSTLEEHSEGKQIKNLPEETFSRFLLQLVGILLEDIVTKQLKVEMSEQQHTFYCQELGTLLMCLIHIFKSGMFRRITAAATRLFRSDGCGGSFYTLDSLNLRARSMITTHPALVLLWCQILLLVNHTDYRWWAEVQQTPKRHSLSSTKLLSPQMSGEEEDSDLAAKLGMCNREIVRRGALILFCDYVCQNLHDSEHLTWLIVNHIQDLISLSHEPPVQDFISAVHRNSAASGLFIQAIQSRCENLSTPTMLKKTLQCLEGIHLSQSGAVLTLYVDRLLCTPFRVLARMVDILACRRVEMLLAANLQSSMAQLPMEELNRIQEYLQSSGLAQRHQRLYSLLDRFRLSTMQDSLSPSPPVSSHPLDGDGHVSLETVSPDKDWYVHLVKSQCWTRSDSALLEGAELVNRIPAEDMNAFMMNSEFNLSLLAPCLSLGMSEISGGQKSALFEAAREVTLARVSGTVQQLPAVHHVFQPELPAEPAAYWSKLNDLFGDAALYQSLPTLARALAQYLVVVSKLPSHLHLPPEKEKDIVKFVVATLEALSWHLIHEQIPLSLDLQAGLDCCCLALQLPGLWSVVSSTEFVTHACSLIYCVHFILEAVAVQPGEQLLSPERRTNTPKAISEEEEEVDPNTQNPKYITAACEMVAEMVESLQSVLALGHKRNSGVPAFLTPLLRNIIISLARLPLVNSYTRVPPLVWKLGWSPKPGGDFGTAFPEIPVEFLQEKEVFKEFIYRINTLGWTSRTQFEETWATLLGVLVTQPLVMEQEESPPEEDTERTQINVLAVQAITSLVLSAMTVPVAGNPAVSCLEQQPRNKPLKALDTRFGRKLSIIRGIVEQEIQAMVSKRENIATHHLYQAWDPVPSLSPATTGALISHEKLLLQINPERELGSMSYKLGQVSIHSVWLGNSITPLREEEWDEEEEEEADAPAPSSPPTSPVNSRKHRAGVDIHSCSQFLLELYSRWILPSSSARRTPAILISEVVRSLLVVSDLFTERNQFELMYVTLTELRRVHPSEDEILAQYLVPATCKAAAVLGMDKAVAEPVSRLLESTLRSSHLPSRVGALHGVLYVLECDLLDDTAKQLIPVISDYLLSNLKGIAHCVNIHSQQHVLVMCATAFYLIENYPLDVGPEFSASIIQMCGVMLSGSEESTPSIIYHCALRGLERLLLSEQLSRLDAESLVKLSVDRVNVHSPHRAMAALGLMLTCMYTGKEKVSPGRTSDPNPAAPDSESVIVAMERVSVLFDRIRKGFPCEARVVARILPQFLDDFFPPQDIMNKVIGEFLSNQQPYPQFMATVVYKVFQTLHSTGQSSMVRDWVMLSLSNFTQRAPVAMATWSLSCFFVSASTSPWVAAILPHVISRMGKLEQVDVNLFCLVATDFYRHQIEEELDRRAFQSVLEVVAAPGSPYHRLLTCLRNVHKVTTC
# An asterisk follows results filed as active; . = not tested or not shown. Cut-off read from the data, not from the text of the source: active = inhibition above about 50%; inactive = the rest.
SMILES,Pf apPOL inh,mHTT CaM bind
C=C(C)COc1ccc2c(c1)OC(=Cc1cc(Cl)cc3c1OCOC3)C2=O,-4.1,-4.6
O=c1c2c3c(sc2nc2ccc(NCc4ccco4)nn12)CCCC3,-2.9,79.0*
CN(C)c1cccc(C(=O)N2CCC(CCOCc3ccc(F)cc3)CC2)c1,-4.7,60.0*
O=C(O)c1cccc(NC2=CC(=NS(=O)(=O)c3ccc(F)cc3)c3ccccc3C2=O)c1,17.4,45.0
COc1cc(C(=O)NC(C)COc2ccc(C(C)C)cc2)cc(OC)c1OC (stereo unspecified),2.6,-15.8
Cn1cc(Cl)c(C(=O)NCCn2cc(Cl)cn2)n1,.,-6.5
Cc1cc(C)c(-c2[nH]ncc2-c2nc3ccccc3s2)c(O)c1,-10.0,85.5*
O=C1C(Nc2cccc(I)c2)=C(N2CCCCC2)C(=O)c2ccccc21,23.7,92.0*
CCOc1ccc2c(c1)C(=NO)c1cc(OCC)ccc1-2,-0.8,28.0
O=c1oc2c(-c3cccc(C(F)(F)F)c3)cc(O)cc2s1,1.2,40.0
Cc1ccc(-c2ccc(CN3C(CC(C)C)C(=O)N(Cc4cn(Cc5ccco5)nn4)CCS3(=O)=O)cc2)cc1 (stereo unspecified),-5.0,37.6
CCCNC(=O)c1cnn2c(C)c(Cc3ccc(F)cc3)c(C)nc12,-4.5,-1.0
COc1cc(CNc2cccc(F)c2)c([N+](=O)[O-])cc1OC,-2.1,60.7*
O=c1[nH]nc(SCc2ccc(F)cc2)c(=O)[nH]1,1.2,-5.0
CCN(Cc1ccncc1)C(=O)c1ccc(-c2ccc(F)cc2)s1,-0.3,37.0
COc1ccc2c(c1)-c1onc(C(=O)NC(C)C(C)C)c1CC2 (stereo unspecified),-0.4,-27.1
CCOc1ccc(CN2CCc3nc(N4CCN(CC)CC4)ncc3C2)cc1OCC,-4.5,20.0
COc1cc([N+](=O)[O-])ccc1-c1ccc(C(=O)Nc2cccnc2)o1,0.2,61.1*
Cc1ccc(/C=C2N=C(/C=C/c3cccc(Cl)c3Cl)OC\2=O)o1,-0.4,6.0
Oc1cccc(Nc2nc(-c3ccccn3)cs2)c1,-4.1,99.0*
COc1ccccc1C(NC(C)=O)c1cc([N+](=O)[O-])c2cccnc2c1O (stereo unspecified),-5.7,100.0*
O=C(O)c1ccc(S(=O)(=O)c2ccccc2)cc1,-10.4,3.8
Cc1ccc(C)c(-c2csc(Nc3ccc(Cl)cc3)n2)c1,-5.4,66.6*
COc1ccccc1N1CCN(S(=O)(=O)c2ccc(OC)c([N+](=O)[O-])c2)CC1,-4.9,14.4
CNC(=O)N1CCc2[nH]cnc2C1c1ccccn1 (stereo unspecified),-8.5,93.7*
SMILES,Pf apPOL inh,mHTT CaM bind
O=C(CCC1CCCC1)NC1CC(O)C(CO)C1 (stereo unspecified),1.1,0.8
Cc1cccc(-c2nc3n(n2)C(c2ccc(O)cc2)C2=C(CC(C)(C)CC2=O)N3)c1 (stereo unspecified),-1.6,7.2
CCOC(=O)N1CCN(Cc2ccc(O)c(OC)c2)CC1,-2.1,-2.1
CCN1CCN(c2ncc3c(n2)CCN(Cc2cc(OC)ccc2OC)C3)CC1,0.0,48.0
CC(O)(CCc1ccccc1)CNC(=O)C(=O)Nc1cccc(C(F)(F)F)c1 (stereo unspecified),-7.6,-18.2
O=C(Cc1csc(NC(=O)C2CCCC2)n1)Nc1nc(-c2cccnc2)cs1,-8.7,-17.0
Cc1ccc(C2=C/C(=C\c3ccccn3)C(=O)O2)cc1,-4.8,5.0
O=C(Nc1ccc(N2CCCC2)cc1)c1ccccc1[N+](=O)[O-],-5.9,83.7*
CCn1ccnc1C(O)(c1ccccc1)c1nccn1CC,-7.3,17.0
CC(C)CNC(=O)c1ccc(-c2nc3ccccc3n(C)c2=O)cc1,-3.7,6.8
COC(=O)C1CN(Cc2ccc(F)cc2)CCS(=O)(=O)N1Cc1ccc(C)cc1 (stereo unspecified),-1.9,50.0*
Cc1cc(OCC(=O)N2CCCCC2CCN2CCCC2)ccc1Cl (stereo unspecified),-10.3,13.5
CCSC1=N/C(=C\c2c(OC)cc(OC)cc2OC)C(=O)S1,-80.8,43.0
O=C(c1ccccc1)N1CCC(CCNS(=O)(=O)c2ccc(F)cc2)CC1,-1.6,25.9
CCCCN(C)C(=O)C1c2cc(OC)c(OC)cc2C(=O)N2CCc3ccccc3C12 (stereo unspecified),3.8,10.0
CCCN1CCN(C(=O)C2CC(=O)N(c3ccc4c(c3)CCN4C(=O)CC)C2)CC1 (stereo unspecified),-0.2,5.1
COc1ccc(OC)c(C=C2Oc3cc(OCC(N)=O)ccc3C2=O)c1,-15.6,2.9
Cc1ccc(O)c(C2=NCCNC(C(F)(F)C(F)F)=C2)c1,58.6*,7.0
Cc1onc(-c2ccccc2Cl)c1C(=O)Nc1cccc(-c2cn3cccnc3n2)c1,-5.6,16.2
Nc1ccc(-n2cncn2)cc1,-4.4,.
COc1ccc(C2=NN(C(=O)CCC(=O)O)C(c3ccc(Br)cc3)C2)cc1 (stereo unspecified),6.2,15.0
O=c1[nH]c2cc(Cl)c(Cl)cc2nc1CN1CCN(c2ccccc2)CC1,5.6,51.9*
O=C1C(=Cc2cc(Cl)cc3c2OCOC3)Oc2c1ccc(O)c2CN1CCOCC1,3.9,8.9
COc1ccc(C2=NN3C(C2)c2cccc(OC)c2OC3c2cc(OC)c(OC)c(OC)c2)cc1 (stereo unspecified),-16.2,10.0
CCc1ccc(C2=CC(c3ccc(OC)c(OC)c3OC)n3ncnc3N2)cc1 (stereo unspecified),-2.8,35.0
SMILES,Pf apPOL inh,mHTT CaM bind
O=c1[nH]c(/C=C/c2cc(Br)ccc2O)nc2ccccc12,1.6,-0.7
COc1cc(OC)c(OC)cc1CN1CCc2nc(N3CCN(C)CC3)ncc2C1,-3.2,27.4
CCCN(C)C(=O)c1cc(=O)[nH]c2ccccc12,-2.2,0.6
CC(C)(C)N1Cc2nnn(Cc3ccccc3)c2-c2cc(F)ccc2S1(=O)=O,-2.5,-6.4
COCCNC(=O)c1c[nH]c2ccc(S(=O)(=O)N(C)c3ccc(Cl)cc3)cc2c1=O,-9.6,50.0*
O=C(Nc1cc(Cl)cc(Cl)c1)c1cc(S(=O)(=O)NCCc2ccccc2)ccc1F,-7.9,49.0
O=C1C(Nc2cccc(C(F)(F)F)c2)=C(N2CCOCC2)C(=O)c2ccccc21,-9.5,66.0*
CS(=O)(=O)N1CCN(c2ccc([N+](=O)[O-])c(Sc3ccccn3)c2)CC1,-2.7,15.3
O=C(c1cccc2[nH]ccc12)N1CCC2(CC1)NC(=O)N(Cc1ccc(Cl)cc1)C2=O,-2.3,29.0
Cn1c(C(O)(c2ccccc2)c2ccccc2)nc2ccccc21,-1.3,6.9
CCCOc1ccc(-c2[nH]ncc2Oc2ccccc2)c(O)c1,-3.7,80.0*
c1ccc(-c2csc(Nc3ncccn3)n2)cc1,-3.8,-5.4
CCC(C)NCC(O)COC1CC2CCC1(C)C2(C)C (stereo unspecified),-3.2,-5.7
CSC1=N/C(=C\c2ccc(N(C)C)cc2)C(=O)S1,-6.8,23.0
O=C(OCc1cc(-c2ccc(F)cc2F)on1)c1ccc(=O)oc1,81.2*,99.7*
CC(C(=O)NCCN1CCOCC1)C1CCN(S(=O)(=O)c2ccc(Cl)s2)CC1 (stereo unspecified),0.1,-7.0
Cc1cc(N2CCCCC2)nc2ccc(NC(=O)/C=C/c3cccs3)cc12,-5.4,33.0
COc1ccccc1N1CCN(Cc2cc([N+](=O)[O-])c(O)c3ncccc23)CC1,2.5,100.2*
COc1ccc(C2C3=C(CCCC3=O)Nc3nc(-c4ccccc4)nn32)cc1OC (stereo unspecified),-0.3,75.6*
